{
  "source": "paper PMC4552634",
  "about": "“A New Set of Chemical Starting Points with Plasmodium falciparum Transmission-Blocking Potential for Antimalarial Drug Discovery” (PLoS ONE, 2015)",
  "note": "Screen size: about 13,000 compounds; about 3,200 (25%) showed an effect of 50% or more. Some of the results follow.",
  "data": [
    {"system": "P. falciparum stage V gametocytes", "design": "BacTiter-Glo ATP luminescence viability of purified stage V gametocytes in 384-well plates, per cent inhibition versus DMSO", "conditions": "48 h, 5 µM; inhibitor", "units": {"% Inhibition": "%"}, "values": [
      {"molecule": "Cc1onc(-c2c(F)cccc2Cl)c1C(=O)Nc1ccccc1I", "note": "[TCMDC-125644]", "% Inhibition": -7.209},
      {"molecule": "CC(C)c1cc2c(ccc3nc(N)nc(N)c32)o1", "note": "[TCMDC-131930]", "% Inhibition": 25.15},
      {"molecule": "CCOc1cc(C(=O)Nc2ccc3nc(N(CC)CC)cc(C)c3c2)cc(OCC)c1OCC", "note": "[TCMDC-124008]", "% Inhibition": -7.565},
      {"molecule": "CCOC(=O)c1cn(CC)c2cc(F)c(OC3CC4CCC3(C)C4(C)C)cc2c1=O", "note": "(stereo not drawn) [TCMDC-124161]", "% Inhibition": -18.01},
      {"molecule": "COc1ccc2nccc([C@@H](O)CN3CCC(NC(=O)c4ccc5nc(-n6cccc6)sc5c4)CC3)c2c1", "note": "[TCMDC-141027]", "% Inhibition": -24.62},
      {"molecule": "CN1CCC(N(C)c2nccc(N3CCN(Cc4cncn4Cc4ccccc4)CC3)n2)CC1", "note": "[TCMDC-125095]", "% Inhibition": -8.441},
      {"molecule": "Cc1cc(N[C@@H](Cc2ccccc2)C(=O)NC2CCCC2)nc(NCCOc2ccccc2)n1", "note": "[TCMDC-134755]", "% Inhibition": 31.62},
      {"molecule": "Cc1cccc2nc(-c3ccc(-c4ccc(CN5CCC(C(N)=O)CC5)cc4)cc3)[nH]c12.O=C(O)C(F)(F)F", "note": "[TCMDC-132688]", "% Inhibition": 10.12},
      {"molecule": "NC1=NC(CCc2ccccc2)N(c2ccccc2)C(N)=N1", "note": "(stereo not drawn) [TCMDC-131292]", "% Inhibition": 10.89},
      {"molecule": "O=c1cc(NCCC2CC=CCN2Cc2ccc(Cl)c(Cl)c2)[nH]c2ccccc12", "note": "(stereo not drawn) [TCMDC-139445]", "% Inhibition": 3.776},
      {"molecule": "Cc1cc(-c2ccc(CN3Cc4ccccc4C3)cc2)ccc1S(=O)(=O)NCCN1CCCC1", "note": "[TCMDC-132293]", "% Inhibition": 17.83},
      {"molecule": "CCOC(=O)c1ccc(NC(=O)Nc2ccc(-c3ccc(-c4nc5ccccc5[nH]4)cc3)cc2)cc1", "note": "[TCMDC-133265]", "% Inhibition": -0.3523},
      {"molecule": "O=C(COc1ccc(Cl)c(Cl)c1)NCCCCCN1CCCN(C(=O)Nc2ccc(Cl)c(Cl)c2)CC1", "note": "[TCMDC-136292]", "% Inhibition": 72.04},
      {"molecule": "Fc1ccc2nc(-c3ccc(-c4cccc(CN5CCN(c6ccncc6)CC5)c4)cc3)[nH]c2c1", "note": "[TCMDC-133822]", "% Inhibition": -6.554},
      {"molecule": "Fc1ccc(-c2csc3ncnc(Cl)c23)cc1", "note": "[TCMDC-125317]", "% Inhibition": 5.052},
      {"molecule": "CC1Cc2ccccc2N1S(=O)(=O)c1cccc(C(=O)Nc2nc(-c3ccccn3)cs2)c1", "note": "(stereo not drawn) [TCMDC-124559]", "% Inhibition": 76.73},
      {"molecule": "CC[C@H]1CN(Cc2ccccc2Br)CC[C@H]1CCCc1ccnc2ccc(O)cc12", "note": "[TCMDC-140335]", "% Inhibition": -7.327},
      {"molecule": "CC(C)c1ccc2c(c1)c(SC(C)(C)C)c(CC(C)(C)C#N)n2Cc1ccc(Cl)cc1", "note": "[TCMDC-131974]", "% Inhibition": -57.09},
      {"molecule": "Cc1cc(Nc2cccc(Cl)c2)nc2ccc(NC(=O)c3ccc(=O)[nH]c3)cc12", "note": "[TCMDC-125285]", "% Inhibition": -92.28},
      {"molecule": "Oc1ccc(CCNc2nc(NCCOc3ccccc3-c3ccccc3)nc(N3CCNCC3)n2)cc1", "note": "[TCMDC-134131]", "% Inhibition": -22.6},
      {"molecule": "C=CCOC(=O)N1CCC(CNCc2ccc(-c3ccc(-c4nc5ccccc5[nH]4)s3)cc2)C1.O=C(O)C(F)(F)F", "note": "(stereo not drawn) [TCMDC-133037]", "% Inhibition": -14.35},
      {"molecule": "Cc1ccc(-c2nc3ccc(C(=O)NC4CCC(N5CCCc6ccc(C#N)cc6C5)CC4)cc3[nH]2)cc1", "note": "(stereo not drawn) [TCMDC-133551]", "% Inhibition": -1.563},
      {"molecule": "CC1(C)C(=O)Nc2ccc3c(c21)CC1SC(=O)NN=C31", "note": "(stereo not drawn) [TCMDC-131539]", "% Inhibition": 68.11},
      {"molecule": "CCN(C(=O)c1ccc(NC(=O)c2cccs2)cc1)c1nc2c(C)cccc2s1", "note": "[TCMDC-125338]", "% Inhibition": 37.84},
      {"molecule": "COc1ccc(NC(=O)N2CCc3ccc(OCCN(C(C)C)C(C)C)cc32)cc1C(F)(F)F", "note": "[TCMDC-140253]", "% Inhibition": -24.24},
      {"molecule": "C=CCC1OC(=O)c2cc(OC)cc(OC)c21", "note": "(stereo not drawn) [TCMDC-138677]", "% Inhibition": 106},
      {"molecule": "CC(C)C[C@H](NC(=O)c1cc2ccccc2s1)C(=O)N[C@H]1CCN(Cc2ccc(OCCN3CCNCC3)c3ccccc23)C1", "note": "[TCMDC-140289]", "% Inhibition": 107.5},
      {"molecule": "O=C(Nc1ccc2c(c1)CCNCC2)c1ccc(-c2ccc(Cl)cc2)cc1", "note": "[TCMDC-141480]", "% Inhibition": 106.4},
      {"molecule": "Cn1nc(-c2ccc(NC(=O)Nc3ccc4ccccc4c3)c(F)c2)c2cnc(NCCN3CCOCC3)nc21", "note": "[TCMDC-141561]", "% Inhibition": 17},
      {"molecule": "COc1cc(C)c(NC(=O)c2cccc3c(=O)c(C)c(-c4ccccc4)oc23)cc1OC", "note": "[TCMDC-125261]", "% Inhibition": -26.52},
      {"molecule": "COc1ccccc1C1CCN(C2CCC(NC(=O)/C=C/c3cccc(C(F)(F)F)c3)CC2)CC1", "note": "(stereo not drawn) [TCMDC-133555]", "% Inhibition": -60.89},
      {"molecule": "O=C(Nc1ccc(Cl)cc1)c1cccc2[nH]c(C(F)(F)F)nc12", "note": "[TCMDC-141578]", "% Inhibition": 11.96},
      {"molecule": "Cc1cccc2nc(-c3ccc(-c4ccc(CNCc5cnn(-c6ccccc6)n5)cc4)cc3)[nH]c12.O=C(O)C(F)(F)F", "note": "[TCMDC-132974]", "% Inhibition": 25.92},
      {"molecule": "CCCCNC(=O)[C@@H]1CCCN1C(=O)c1ccc(O)c(-c2ccc(Cl)c(Cl)c2)c1", "note": "[TCMDC-140837]", "% Inhibition": 7.64},
      {"molecule": "O=S(=O)(c1ccc(OC(F)(F)F)cc1)C1CC2CCC(C1)N2S(=O)(=O)c1ccc(Cl)c(C(F)(F)F)c1", "note": "(stereo not drawn) [TCMDC-134267]", "% Inhibition": 71.42},
      {"molecule": "CNC(=O)c1cc(Nc2nnc(-c3ccc(C)c(S(=O)(=O)NC4CCCCC4)c3)c3ccccc23)ccc1OC", "note": "[TCMDC-125661]", "% Inhibition": -9.997},
      {"molecule": "CCCCN(CCCC)CCNC(=O)c1cc(OC(F)(F)F)ccc1O", "note": "[TCMDC-141130]", "% Inhibition": -10.84},
      {"molecule": "COc1cc2nc(N(C)C)nc(Nc3ccc4c(cnn4Cc4ccccc4)c3)c2cc1OC", "note": "[TCMDC-138082]", "% Inhibition": 11.6},
      {"molecule": "CC(C)(C)c1cc(NC(=O)c2ccc(Cl)c([N+](=O)[O-])c2)cc(C(C)(C)C)c1", "note": "[TCMDC-125604]", "% Inhibition": 2.881},
      {"molecule": "O=C(/C=C/c1ccc(Cl)c(Cl)c1)NCCCCCN1CCC(NC(=O)Nc2ccccc2Cl)CC1", "note": "[TCMDC-135710]", "% Inhibition": -61.78},
      {"molecule": "CNCCNCc1ccc(-c2ccc(-c3nc4c(C)cccc4[nH]3)s2)cc1", "note": "[TCMDC-132828]", "% Inhibition": 96.61},
      {"molecule": "CC(=O)Nc1nc(C(=O)Nc2cccc(-c3ccc4c(cnn4CC4CC4)c3)c2)cs1", "note": "[TCMDC-133147]", "% Inhibition": 49.64},
      {"molecule": "O=C(Nc1ccc(OC2CCN(Cc3ccccc3)CC2)c(Cl)c1)c1cccs1", "note": "[TCMDC-133990]", "% Inhibition": 24.3},
      {"molecule": "Cc1cc(CN2CCC(Nc3ncc(-c4ccsc4)c4nc(C(F)(F)F)ccc34)CC2)no1", "note": "[TCMDC-125306]", "% Inhibition": 66.69},
      {"molecule": "CCNc1cc(C)nc(Nc2ccc(NC(=O)Cc3ccc(OC)cc3)cc2)n1", "note": "[TCMDC-124983]", "% Inhibition": 15.74},
      {"molecule": "O=C(NCC1CCN(CCN2CCC(c3cn(CCO)c4ccccc34)CC2)CC1)c1ccc(-c2ccc(C(F)(F)F)cc2)cc1", "note": "[TCMDC-138856]", "% Inhibition": 114.3},
      {"molecule": "Cc1ccc(-c2nc3ccc(C(=O)NC4CCN(Cc5ccccc5)CC4)cc3[nH]2)cc1", "note": "[TCMDC-133073]", "% Inhibition": 5.058},
      {"molecule": "Cc1cc(Nc2cccc(C(F)(F)F)c2)nc(NCc2ccccc2)n1", "note": "[TCMDC-125566]", "% Inhibition": 3.225}
    ]}
  ]
}
